A selection: hits, their analogues and other compounds. The true share with any hit is near 2.4%.
WRN inhibitor = inhibitors of human WRN helicase. Q14191. WRN helicase unwinding, fluorescent forked duplex, kinetic. AID 651768. Potency, µM (titrated, usually from 114 µM), hits mostly inhibitors. 360,000 compounds, 0.46% hits; further: nearly all actives have a fitted effect of over 55% in size
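Primary qHTS, 1536-well format. 20 nM WRN + compound, 15 min RT; start with 100 nM forked fluorophore/quencher duplex, 2 mM ATP (final); kinetic read ex 525/em 598 nm.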
FEN1 inh = human FEN1 inhibition; 390,000 compounds, 0.35% hits; Potency, µM (series often up to 114 µM), hits mostly inhibitors; P39748; Recombinant FEN1 flap cleavage, fluorescence, 15 min; further: nearly all actives have a fitted effect of over 65% in size
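Concentration–response screening of FEN1 (10 nM): 15 min compound preincubation at room temperature, reaction started with 50 nM substrate and read at 0 and 15 min. Corrected, normalized data were fitted by a four-parameter Hill equation.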
Pol beta inh = inhibitors of human DNA polymerase beta; Potency, µM (doses to about 114 µM), hits mostly inhibitors; P06746; 340,000 compounds, 1.3% hits; Pol beta primer extension/strand displacement, fluorescence kinetic
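Curves were derived by four-parameter Hill fits of normalized qHTS data. The kinetic fluorescent primer-extension read was taken at 0 and 10 min after 50 nM substrate, following a 15 min room-temperature preincubation of 10 nM enzyme with compounds.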
Pol eta inh-1 = blocks human DNA polymerase eta activity; 390,000 compounds, 1.2% hits; Potency, µM (series often up to 114 µM), usual class: inhibitors; recombinant Pol eta, fluorescent DNA replication assay; AID 588591
Target sequence (Q9Y253 whole entry, looked up): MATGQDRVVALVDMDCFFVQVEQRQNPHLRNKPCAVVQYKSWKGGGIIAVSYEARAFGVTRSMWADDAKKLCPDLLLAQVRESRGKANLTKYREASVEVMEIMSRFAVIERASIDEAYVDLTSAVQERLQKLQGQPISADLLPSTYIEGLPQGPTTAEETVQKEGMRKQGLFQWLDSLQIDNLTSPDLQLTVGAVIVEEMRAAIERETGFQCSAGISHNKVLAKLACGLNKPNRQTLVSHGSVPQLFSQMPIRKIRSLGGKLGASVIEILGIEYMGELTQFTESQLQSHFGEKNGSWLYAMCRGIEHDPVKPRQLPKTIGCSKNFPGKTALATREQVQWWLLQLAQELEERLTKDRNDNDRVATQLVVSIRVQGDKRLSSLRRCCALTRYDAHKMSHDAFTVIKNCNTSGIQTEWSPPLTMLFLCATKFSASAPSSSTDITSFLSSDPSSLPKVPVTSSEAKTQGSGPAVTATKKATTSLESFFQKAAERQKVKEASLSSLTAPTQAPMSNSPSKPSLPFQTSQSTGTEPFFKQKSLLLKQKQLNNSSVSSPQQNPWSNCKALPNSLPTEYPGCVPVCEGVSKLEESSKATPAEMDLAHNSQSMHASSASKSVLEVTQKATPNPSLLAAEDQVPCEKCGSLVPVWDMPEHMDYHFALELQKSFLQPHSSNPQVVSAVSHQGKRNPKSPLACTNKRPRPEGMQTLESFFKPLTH
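Fluorescent replication assay: 50 nM final substrate added after a 15 min room-temperature compound preincubation with 10 nM enzyme. Signal taken at 0 min and again at 10 min.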
Pol iota inh = inhibitors of human DNA polymerase iota. Pol iota fluorescent replication assay, 10 min. AID 588590. Q9UNA4. Potency, µM (series often up to 115 µM), actives largely listed as inhibitors. 390,000 compounds, 1% hits
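Pol iota at 10 nM preincubated 15 min with compounds at room temperature; reaction started with fluorescent substrate, 50 nM final. Fluorescence read kinetically at 0 and 10 min; buffer-only wells as negative control.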
Pol kappa inh-1 = blocks human DNA polymerase kappa activity | Potency, µM (series often up to 107 µM), actives largely listed as inhibitors | Q9UBT6 | purified Pol kappa, fluorescent DNA synthesis assay, 10 min | 400,000 compounds, 0.53% hits
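Pol kappa 10 nM + cpd, 15 min RT; start w/ substrate 50 nM final; fluorescence kinetic read, 0 and 10 min. Neg ctrl: buffer, no enzyme.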
Pol kappa inh-2 = confirmation of human DNA polymerase kappa inhibitors | shares compounds with Pol eta inh-1 | purified Pol-kappa, fluorescent strand-displacement substrate | Potency, µM, most hits filed as inhibitors | 920 compounds, 76% hits | AID 720501
Pol eta inh-2 = Pol eta (human) inhibition, cherry-pick confirmation; Potency, µM, hits mostly inhibitors; 2,600 compounds, 64% hits; AID 720502; shares compounds with Pol eta inh-1; Pol eta primer extension, TAMRA/BHQ fluorescence, 10 min
Numbers stand for hits; [ ] = dose if it differs, or a comment. The call rests on the fitted dose curve; in most records, active means well fitted curve in the direction sought with a large enough effect; inconclusive means small, poorly fitted or top-dose-only effect, or another doubt; inactive means no such curve, though single readings can be large; an effect the other way counts as inactive or inconclusive.

Results for CC(=O)c1ccc(OC(=O)C2CSC3(C)CCC(=O)N23)cc1 (stereo unspecified) ?
WRN inhibitor: inactive; FEN1 inh: inactive; Pol eta inh-1: 8.91µM; Pol iota inh: 17.8µM; Pol kappa inh-1: inactive; Pol eta inh-2: inconclusive

How did COc1ccc(Cl)c(Cn2cnc3c(cnn3C(C)(C)C)c2=O)c1F do in these assays?
FEN1 inh: inactive; Pol iota inh: inactive; Pol kappa inh-1: inactive

What do the screens show for `O=C(CCS(=O)(=O)c1ccc(Br)cc1)Nc1ccc(Cl)c(C(F)(F)F)c1`?
FEN1 inh: inactive; Pol beta inh: inactive; Pol eta inh-1: inconclusive; Pol iota inh: inactive; Pol kappa inh-1: inactive; Pol kappa inh-2: 18.9; Pol eta inh-2: inconclusive

Results for C/C(=N/Nc1ccc(C(=O)O)cc1)c1ccc2c(c1)Nc1ccccc1S2 ?
WRN inhibitor: inactive[11.6 µM]; FEN1 inh: inactive; Pol eta inh-1: 17.8µM; Pol iota inh: 50.1µM; Pol kappa inh-1: inconclusive; Pol kappa inh-2: 37.7; Pol eta inh-2: 75.7

How did COc1ccc2c(c1)c1nnc(SC)nc1n2Cc1ccccc1 do in these assays?
FEN1 inh: inactive; Pol iota inh: inactive; Pol kappa inh-1: inactive

How did Cc1csc2nc(COC(=O)c3cccc(NC(=O)COc4ccccc4Cl)c3)cc(=O)n12 do in these assays?
FEN1 inh: inactive; Pol beta inh: inactive; Pol eta inh-1: inactive; Pol iota inh: inactive; Pol kappa inh-1: inactive

How did O=C(O)/C(=C\c1ccc(Cl)cc1)c1ccc(S(=O)(=O)N2CCCC2)s1 do in these assays?
WRN inhibitor: inactive; FEN1 inh: inactive; Pol eta inh-1: inconclusive; Pol iota inh: inactive; Pol kappa inh-1: inconclusive

What do the screens show for `CN(CC(=O)Nc1ccc(F)cc1)C(=O)c1cc(-c2ccco2)nc2ccccc12`?
WRN inhibitor: inconclusive; FEN1 inh: inactive; Pol eta inh-1: 40µM; Pol iota inh: 16µM; Pol kappa inh-1: inconclusive; Pol eta inh-2: inconclusive

Results for CCCCNS(=O)(=O)c1ccc2nc(-c3cccnc3)cc(C(=O)NCCCOC)c2c1 ?
WRN inhibitor: inactive; FEN1 inh: inactive; Pol beta inh: inactive; Pol eta inh-1: inactive; Pol iota inh: inactive; Pol kappa inh-1: inactive

How did Cc1ccc(NC(=O)Cn2c(=O)n(-c3ccc(Cl)c(Cl)c3)c(=O)c3c(C)c(C)sc32)c(C)c1 do in these assays?
FEN1 inh: inactive; Pol beta inh: inactive; Pol iota inh: inactive; Pol kappa inh-1: inactive

What do the screens show for `Cc1cc(/C=N/Nc2ccc([N+](=O)[O-])cn2)c(C)n1-c1ccccc1`?
WRN inhibitor: inactive; FEN1 inh: inactive; Pol beta inh: inactive; Pol eta inh-1: inactive; Pol iota inh: inactive; Pol kappa inh-1: inactive

What do the screens show for `O=C(O)c1ccc(S(=O)(=O)N[C@@H](Cc2ccc(O)cc2)C(=O)O)cc1`?
Pol kappa inh-2: 11; Pol eta inh-2: 38

How did Cc1c(Cl)cnn1CC(=O)NC1C(=O)N2C(C(=O)O)=C(CSc3nnnn3C)CSC12 (stereo unspecified) do in these assays?
WRN inhibitor: inactive[11.6 µM]; FEN1 inh: inactive; Pol beta inh: 20µM; Pol eta inh-1: 22µM; Pol iota inh: inconclusive; Pol kappa inh-1: inconclusive; Pol eta inh-2: 43

Results for COc1cc(Cl)c(C)cc1NC(=O)CSc1sc2c(O)cc(=O)[nH]c2c1C#N ?
WRN inhibitor: inactive[11.6 µM]; FEN1 inh: inconclusive; Pol beta inh: inconclusive; Pol eta inh-1: 28µM; Pol iota inh: inconclusive; Pol kappa inh-1: inactive; Pol kappa inh-2: 19; Pol eta inh-2: 60

How did O=C(COc1ccc([N+](=O)[O-])cc1)Nc1nnc(-c2cccnc2)s1 do in these assays?
WRN inhibitor: inactive; FEN1 inh: inconclusive; Pol beta inh: 15.8µM; Pol eta inh-1: 39.8µM; Pol iota inh: 17.8µM; Pol kappa inh-1: inconclusive; Pol kappa inh-2: 47.4; Pol eta inh-2: inconclusive

Results for CCC(=O)NC1=C(NC(C)c2ccccc2)C(=O)c2ccccc2C1=O (stereo unspecified) ?
WRN inhibitor: inactive; FEN1 inh: inactive; Pol beta inh: inactive; Pol eta inh-1: inactive; Pol iota inh: inactive; Pol kappa inh-1: inactive

How did Oc1ccc(Br)cc1CNc1cccc2cccnc12 do in these assays?
WRN inhibitor: inactive; FEN1 inh: inconclusive; Pol beta inh: inactive; Pol eta inh-1: inconclusive; Pol iota inh: inactive; Pol kappa inh-1: inactive

Results for O=C(O)c1cc(-c2ccco2)nc2cc3ccccc3cc12 ?
WRN inhibitor: inconclusive; FEN1 inh: inactive; Pol beta inh: 11.2µM; Pol eta inh-1: 20µM; Pol iota inh: inconclusive; Pol kappa inh-1: 79.4µM; Pol eta inh-2: 75.7

Results for O=C1SC(SCc2ccccc2Cl)=N/C1=C\c1ccc(C(=O)O)cc1 ?
WRN inhibitor: inactive[11.6 µM]; FEN1 inh: inconclusive; Pol beta inh: inconclusive; Pol eta inh-1: 50µM; Pol iota inh: inconclusive; Pol kappa inh-1: inactive; Pol eta inh-2: inconclusive

What do the screens show for `C=CC1=C(C(=O)O)N2C(=O)C(NC(=O)Cc3ccccc3)C2SC1` (stereo unspecified)?
WRN inhibitor: inconclusive; FEN1 inh: inactive; Pol beta inh: inconclusive; Pol eta inh-1: 22.4µM; Pol iota inh: 12.6µM; Pol kappa inh-1: 79.4µM; Pol eta inh-2: 67.5

Results for N#Cc1c(NC(=O)COC(=O)c2ccc(O)cc2O)sc2c1CCC2 ?
WRN inhibitor: inactive[11.6 µM]; FEN1 inh: inactive; Pol eta inh-1: 20µM; Pol iota inh: inconclusive; Pol kappa inh-1: 79µM; Pol eta inh-2: inconclusive

How did COc1cc(C2Nc3cccc4cccc(c34)N2)ccc1O do in these assays?
WRN inhibitor: inactive; FEN1 inh: inactive; Pol beta inh: inactive; Pol eta inh-1: inconclusive; Pol iota inh: inactive; Pol kappa inh-1: inactive

Results for Cc1ccc2oc(-c3ccccc3)cc(=O)c2c1 ?
Pol kappa inh-1: inactive[19.4 µM]

What do the screens show for `COCCN(C(=O)COC(=O)Cc1coc2cc3c(cc12)CCC3)c1c(N)n(Cc2ccccc2)c(=O)[nH]c1=O`?
WRN inhibitor: inconclusive; FEN1 inh: inactive; Pol eta inh-1: 20µM; Pol iota inh: 28µM; Pol kappa inh-1: inconclusive; Pol eta inh-2: 76

High-throughput results deposited in PubChem by National Center for Advancing Translational Sciences (NCATS).
